# Assay outcomes as filed in PubChem BioAssay.
# The list is not random: actives were taken first. Their share in the collection is about 11%.
# Pf growth 96h – P. falciparum growth inhibition at 96 hour, primary screen for plastid delayed-death inhibitors | P. falciparum luciferase reporter growth, 96 h | Potency, µM (series often up to 28.7 µM), usual class: inhibitors | actives 6.9% (n = 320,000) | AID 504834
#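 Plates of compound plus infected erythrocytes (2% hematocrit, 0.05% parasitemia final) incubate 96 hours, 37 C, 5% CO2. Detection reagent added; reduced luminescence from the parasites' luciferase reporter flags inhibition.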
# AMA1 RON2 block – inhibitors of Plasmodium falciparum AMA1-RON2 interaction. AlphaScreen AMA1-biotinylated RON2 peptide binding. Potency, µM (highest dose often 58.2 µM), actives largely listed as inhibitors. actives 0.2% (n = 360,000); note: nearly all actives have a fitted effect of over 45% in size
#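 AMA1 (3D7) with his tag at 25 nM final met compounds first, then biotinylated RON2 peptide at 25 nM; detection used donor plus acceptor beads, 10 µg/mL apiece, read by AlphaScreen after 30 min at room temperature.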
# NS1 function inh – inhibitors of influenza NS1 protein function; Potency, µM (top dose mostly 46.1 µM); actives 0.4% (n = 270,000); AID 2326; calls by dose curve; note: actives are rising curves; nearly all actives have a fitted effect of over 50% in size
#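 OD600 was taken as the measure of yeast growth restored by compound in an NS1-expressing S. cerevisiae strain. Cells had been washed out of glucose medium and diluted 1:100 into galactose -URA medium, pH 6.0.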
# Pf growth 48h – inhibits P. falciparum growth in the first generation, 48 h; actives 5.9% (n = 310,000); Potency, µM (top dose mostly 28.7 µM), usual class: inhibitors; P. falciparum luciferase growth in erythrocytes, 48 h
#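 Firefly luciferase activity from engineered P. falciparum reports growth; inhibitors lower the luminescent signal. Cultures contained 2% hematocrit erythrocytes at 0.1% final parasitemia.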
# Sm TGR block – S. mansoni TGR enzyme inhibition; purified TGR, DTNB reduction, TNB absorbance 405 nm; Potency, µM (series often up to 114 µM), usual class: inhibitors; actives 3% (n = 360,000); AID 485364; note: nearly all actives have a fitted effect of over 60% in size
#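 First, TGR (20 nM dispensed) and NADPH were mixed with compound. Second, a 15 min room-temperature incubation followed. Third, further NADPH and then DTNB were added to start the reaction. Finally, TNB absorbance was monitored kinetically.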
# Numbers stand for hits; – = inactive; ? = inconclusive; · = no result shown; [ ] = remark or other dose. Unless noted, calls come from the whole dose curve; as a rule, active = well fitted curve in the direction sought with a large enough effect; inconclusive = small, poorly fitted or top-dose-only effect, or another doubt; inactive = no such curve, though single readings can be large; an effect the other way counts as inactive or inconclusive.
SMILES,Pf growth 96h,AMA1 RON2 block,NS1 function inh,Pf growth 48h,Sm TGR block
CCN(CC)S(=O)(=O)c1ccc2[nH]cc(C(=O)NC3CC3)c(=O)c2c1,0.47µM,–,–,–,–
Cc1ccc(S(=O)(=O)Nc2cc3c4c(c2)C(C)C(=O)N4CCC3)cc1 (stereo not given),?,–,·,10µM,–
COc1ccc(N(CC(=O)NC2CC3CCC2C3)S(=O)(=O)c2ccc(C)cc2)cc1 (stereo not given),13µM,–,–,–,–
O=c1oc2ccccc2c(N2CCCCC2)c1CN1CCCCC1,–,–,–,?,17.8µM
CC1=Nc2ccccc2/C1=C\c1sc(Nc2ccc(C)cc2)nc1O,6.6µM,–[11.6 µM],–,?,–
O=C(NC12CC3CC(CC(C3)C1)C2)c1ccccc1O,·,–,–,7.4µM,–
COc1ccc(Cn2c(CO)cnc2SCc2cccc(C)c2)cc1,·,·,·,·,–
CCOC(=O)N1CCC2(CC1)CC(=O)c1c(ccc3oc(C(=O)O)c(C)c13)O2,·,–,–,–,–
O=C(O)CCc1ccc(-c2cccs2)n1NC(=O)c1ccco1,10µM,–,–,–,?
COc1cccc(-c2ccc3c(c2)O[C@H](CN(C)C(=O)c2ccccc2F)[C@H](C)CN([C@H](C)CO)S3(=O)=O)c1,·,–,·,·,·
O=C(CCc1ccccc1)NC(NC(=S)Nc1cccc(Cl)c1)C(Cl)(Cl)Cl (stereo not given),9.3µM,–,–,?,–
O=C(CC1C(=O)N(c2ccccc2)C(=O)N1Cc1ccco1)Nc1ccccc1 (stereo not given),15µM,–,–,–,?
C=C(C)COc1ccc(-c2[nH]ncc2-c2ccc(Br)cc2)c(O)c1,1.7µM,–,–,3.7µM,–
FC(F)(F)c1ccc(CN2C[C@@H]3C(c4ccc(Cl)nc4)C4(c5cccnc5)CC3(C4)[C@H]2c2ccccc2)cc1 (stereo not given in full),2.33µM,–,–,3.29µM,?
CCc1ccc(S(=O)(=O)/N=C2\C=C(Nc3ccc(O)cc3)C(=O)c3ccccc32)cc1,?,25.1µM,–,0.738µM,–
COc1ccc(N(CC(=O)NCCc2ccc(C)cc2)S(=O)(=O)c2c(C)noc2C)cc1,–,–,–,–,–
Cc1ccc(N2C(=O)C3C4C=CC(CNC(=S)Nc5cccc(Cl)c5)(O4)C3C2=O)cc1 (stereo not given),?,–,–,–,4µM
CCN1CCN(C(c2cccnc2)c2c(NC(=O)c3ccco3)sc(C)c2C)CC1 (stereo not given),4.65µM,–,·,4.15µM,20µM
CCSc1nnc(SCC(=O)c2c(N)n(C)c(=O)n(C)c2=O)s1,4.1µM,–,·,?,–
CCOC(=O)C1(Cc2cccc(OC)c2)CCCN(Cc2nccn2CC)C1 (stereo not given),12µM,–,–,?,–
COc1ccc(O)c(/C=N/Nc2nc(C)cc(-c3ccccc3)n2)c1,·,–,·,·,·
Clc1ccc(C2[C@H]3CN(CC4CCCCC4)[C@H](c4ccccc4)C34CC2(c2ccccc2)C4)cn1 (stereo not given in full),?,–,–,?,–
CC1(NC(=O)Cc2ccc(Cl)c(Cl)c2)CCS(=O)(=O)C1 (stereo not given),–,–,·,?,–
CCCCC(=O)NC(NC(=O)CCCC)c1ccc(OCC(C)C)c(OC)c1,–,–,–,–,–
COc1cccc(CCC(=O)Nc2cccc(S(=O)(=O)N3CCCC3)c2)c1OC,8.28µM,–,·,9.28µM,–
SMILES,Pf growth 96h,AMA1 RON2 block,NS1 function inh,Pf growth 48h,Sm TGR block
CCc1ccc(Cc2cnc(NC(=O)c3ccc4c(c3)CC(c3ccccc3)OC4=O)s2)cc1 (stereo not given),·,·,·,·,–
Cc1ccc(CCN=c2c([N+](=O)[O-])nn(-c3ccccc3)n2O)cc1,–,–,–,?,·
C#CCOCCOCCOCCNc1nc(N2CCN(C(=O)CCCCCCCCCCNC(=O)[C@H]([C@@H](C)CC)n3cc(CCCCN=C(N)N)nn3)CC2)nc(N2CCN(C(=O)CCCCCCCCCCNC(=O)[C@@H]([C@H](C)O)n3cc(C)nn3)CC2)n1,?,?,·,1.9µM,?
O=C(NCCCN1CCOCC1)c1ccc2c(c1)N(Cc1c(F)cccc1Cl)C(=O)c1ccccc1S2,?,–,–,?,–
CCCCNC(=O)c1sc(=S)n2c1[nH]c(=O)c1ccc(C(=O)NCCc3ccc(OC)c(OC)c3)cc12,?,–,–,?,–
Cc1ccc2nc3c(c(Nc4cccc(O)c4)c2c1)CCC3,–,–,–,5.2µM,–
Cc1ccccc1CN1CCCC(C(=O)Nc2ccc(-c3ccn[nH]3)cc2)C1 (stereo not given),–,–,–,?,–
O=C(C1CCCCC1)N1CCN(c2ccnc3cc(Cl)ccc23)CC1,3.29µM,–,–,1.85µM,–
CCCCc1ccc(N=N/C(C(=O)Nc2ccccc2OC)=C(/C)O)cc1,–,–,–,–,–
CC[C@@]12C(=O)N(c3ccccc3)C(=O)N1[C@H](c1cccc(C)c1)[C@@H]1C(=O)N(Cc3ccccc3)C(=O)[C@@H]12,6.6µM,–,–,?,–
Cc1ccc(NC(=O)C2CCN(S(=O)(=O)c3ccc4c(c3)OCCO4)CC2)c(O)c1,12µM,–,·,?,–
Cc1c(Cl)cccc1NC(=O)CSc1nc(=O)n(Cc2ccco2)c2c1CCC2,·,·,·,·,40µM
CC(=O)C1C(c2cccc(F)c2)NC(=O)NC1(O)C(F)(F)F (stereo not given),4.65µM,–,–,–,–
COc1ccc(CC(=O)NCCS(=O)(=O)N2CCN(c3ccc(F)cc3)CC2)cc1OC,–,–,–,?,–
CCc1nnc(NC(=O)[C@@H](NC(=O)c2cccc(S(=O)(=O)N(CC)CC)c2)C(C)C)s1,·,–,–,1.7µM,–
C[C@@H]1CN([C@H](C)CO)C(=O)c2cc(Br)cnc2O[C@@H]1CN(C)C(=O)Nc1cccc(F)c1,·,–,·,·,·
O=C(c1ccco1)N1CCN(C2CC(=O)N(c3ccc(C(F)(F)F)cc3)C2=O)CC1 (stereo not given),–,–,–,–,50.1µM
Cc1cc(C)nc(Nc2ccc(Cl)cc2C)n1,?,–,–,–,–
CCOc1ccc(/C=C/c2nc3ccccc3n2S(=O)(=O)c2cccc(Cl)c2)cc1,·,·,·,·,–
CCCn1nc2cc(C(=O)NC3CCc4ccccc43)ccc2c1OCC (stereo not given),?,–,–,11.7µM,–
CCN(CC)S(=O)(=O)c1ccc2[nH]cc(C(=O)NCCc3ccc(OC)c(OC)c3)c(=O)c2c1,8.3µM,–,–,?,–
CCc1noc(-c2ccc(N3CCCCC3)c([N+](=O)[O-])c2)n1,·,·,·,·,–
COc1ccc(-c2nc(NCCN(C)C)nc3ccsc23)c(C)c1,·,–,·,·,·
CC(=O)Nc1cccc(Oc2nc(-c3ccccn3)nc3ccccc23)c1,?,–,–,?,–
Cc1ccn(S(=O)(=O)c2ccc(N3CCCC3=O)cc2)n1,?,–,–,–,–
O=C(CCCC(=O)Nc1cccc(Br)c1)N/N=C/c1cc([N+](=O)[O-])ccc1O,–,–,–,10µM,–
CCSc1nnc(-c2cccc(S(=O)(=O)N(C)C)c2)n1-c1cc(OC)ccc1OC,?,–,–,?,–
